Mtb FBA inh: inhibitors of M. tuberculosis fructose-bisphosphate aldolase; 2.3% of 360,000 active; P9WQA3; inhibition, % at 1 µM; AID 588726; purified M. tuberculosis FBA, fluorescence read-out; in the data active means inhibition above about 27%;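 further: 0% = vehicle and 100% = reference inhibitor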
UGM FP inh: Mtb UDP-galactopyranose mutase inhibition; P9WIQ1; purified UGM, fluorescence polarization probe displacement; inhibition, % at 10 µM; 0.06% of 320,000 active; AID 504406; in the data active means inhibition above about 10%, passing the limit was not always enough
Rv3671c inh: Rv3671c (M. tuberculosis) protease inhibition. AID 2606. inhibition, % at 5.96 µM. 0.048% of 320,000 active. P9WHR9; in the data active means inhibition above about 38%;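 further: extracellular domain of Rv3671c used as enzyme; 0% = enzyme with DMSO and 100% = no enzyme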
Target sequence (P9WHR9 whole entry, looked up, the tested form may be a part): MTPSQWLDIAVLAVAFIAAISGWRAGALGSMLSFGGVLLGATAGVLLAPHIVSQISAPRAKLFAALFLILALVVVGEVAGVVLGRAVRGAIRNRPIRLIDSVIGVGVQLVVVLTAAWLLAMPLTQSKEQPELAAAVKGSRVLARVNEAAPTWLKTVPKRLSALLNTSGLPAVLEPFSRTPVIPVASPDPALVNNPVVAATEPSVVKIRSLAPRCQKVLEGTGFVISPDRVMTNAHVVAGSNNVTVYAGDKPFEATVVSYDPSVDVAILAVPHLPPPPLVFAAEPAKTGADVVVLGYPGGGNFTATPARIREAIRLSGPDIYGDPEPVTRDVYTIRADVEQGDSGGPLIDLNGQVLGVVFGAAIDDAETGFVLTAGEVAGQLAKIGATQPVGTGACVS
Mtb bLac sens: beta-lactam sensitization of Mtb H37Rv; inhibition, % at 25 µM; M. tuberculosis H37Rv growth with meropenem, percent inhibition; AID 434955; 0.27% of 330,000 active;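 further: growth measured after seven days incubation then overnight dye step; 0% = bacteria only wells and 100% = bacteria with antibiotic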
GDH-TPI counter-1: GDH-TPI coupled enzyme inhibition counter-screen; inhibition, % at 4.8 µM; 1.2% of 360,000 active; GDH-TPI coupled enzyme counterscreen, NADH absorbance; in the data active means inhibition above about 30%;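 further: 0% = DMSO wells and 100% = wells lacking the enzyme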
Mtb FBA inh conf: confirmation of M. tuberculosis fructose-bisphosphate aldolase inhibitors; inhibition, % at 1 µM; 78% of 5,600 active; shares compounds with Mtb FBA inh; purified M. tuberculosis FBA, fluorescence read-out; in the data active means inhibition above about 27%;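 further: 0% = vehicle wells and 100% = reference inhibitor wells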
GDH-TPI counter-2: inhibits GDH-TPI coupling enzymes, flagging Mtb FBA hits | shares compounds with Mtb FBA inh | 81% of 5,600 active | GDH-TPI coupled enzyme counterscreen, fluorescence | AID 652141 | inhibition, % at 1 µM; in the data active means inhibition above about 10%
GDH-TPI dose: counter-screen for M. tuberculosis FBA inhibitors: GDH-TPI dose response; 79% of 170 active; IC50, µM; shares compounds with Mtb FBA inh; GDH-TPI coupled enzyme assay, fluorescence, artifact counterscreen
* hit, by the source's call; ? = inconclusive; . = not tested or not shown; + = active, no number. In the library only some 3.5% were active in any assay of this set; here they are far more common. Unless noted, how the calls were made is not given here.

SMILES	Mtb FBA inh	UGM FP inh	Rv3671c inh	Mtb bLac sens	GDH-TPI counter-1	Mtb FBA inh conf	GDH-TPI counter-2	others
CCCCc1cc(=O)oc2c(CN(C)C)c(O)c(Cl)cc12	.	-2.2	-3.9	?	12.5	.	.
Cn1c(=O)c2cc(NC(=O)NCc3ccc(F)cc3)ccc2n1C/C=C/c1ccccc1	59.5*	.	.	.	1.8	25.8	24.6*
Cc1cc(N/N=C/c2ccc(N(C)C)cc2)c2ccccc2n1	28.1*	0.4	-3.2	2.4	31.1*	+	167.0*
CCCC(=O)N=C1SC2CS(=O)(=O)CC2N1c1ccc(-c2nc3ccc(C)cc3s2)cc1 (stereo not given)	53.2*	-1.3	-6.5	2.9	16.3	140.6*	103.0*
CCCCOC(=O)Nc1nnc(/C=C/c2ccc(OC)cc2)s1	16.6	-2.4	2.0	4.4	19.9	.	.
COCC(=O)N(Cc1cc2ccc(C)cc2[nH]c1=O)c1ccc(OC)cc1	61.5*	0.5	5.3	-6.4	7.6	138.7*	127.7*
CCOC(=O)C1=C2NC(=O)c3ccccc3N2C(=O)C1	-3.1	1.0	6.0	-4.8	1.9	.	.
Cc1cccc(C)c1-n1c(C)nn(CC2CC2)c1=O	5.4	0.5	-3.0	-7.5	-7.6	.	.
Nc1nc2sc3c(c2cc1C(=O)N1CCOCC1)CCCC3	32.4*	2.1	0.2	-4.5	1.3	56.3*	54.0*
CN1C(=S)SC(N(O)C(=O)Nc2ccccc2)C1(C)C (stereo not given)	0.3	-1.3	1.1	0.4	-5.2	.	.
CCC(=O)Nc1ccc(C(=O)NNC(=O)c2cc(OC)c(OC)c(OC)c2)cc1	0.4	6.3	-0.6	-3.5	-2.9	.	.
CCOC(=O)c1c(-c2ccc(F)cc2)cn2ccccc12	98.7*	0.6	-2.1	1.0	23.4	139.1*	100.4*
CCCN(CC(=O)Nc1ccccc1C)C(=O)c1ccc(C(=O)c2ccccc2)cc1	3.6	3.2	4.7	-9.8	-7.3	.	.
COc1ccc(-c2noc(Cn3cc(S(=O)(=O)N4CCCC4)ccc3=O)n2)cc1	1.3	2.3	-4.8	-5.7	-1.9	.	.
COc1ccc(CCn2c(N)c(C(=O)NCc3ccco3)c3nc4ccccc4nc32)cc1	85.0*	0.7	-12.3	4.9	17.5	+	197.8*
CC(C)CCNc1c(-c2cccs2)nc2ccccn12	46.4*	1.7	12.7	-3.4	8.9	37.5*	20.7*
O=C(Nc1cccnc1)C1Cc2c(-c3ccc4c(c3)OCO4)ccnc2O1 (stereo not given)	54.4*	.	.	.	1.8	+	162.4*
NC(=O)c1ccccc1N/C=C1\CCCCC1=O	27.7*	0.8	-1.9	-4.1	3.1	91.1*	73.4*
CCOc1ccc(NC(=O)CC2C(=O)N(c3cccc(OC)c3)C(=O)N2CCOC)cc1 (stereo not given)	-1.7	-1.5	0.9	-8.6	0.5	.	.
C=C(C)Cn1c2ccc(NC(=S)NCc3ccccc3F)cc2c(=O)n1C	36.0*	.	.	.	0.4	147.8*	105.8*
COc1ccccc1Oc1c(C)oc2c(CN3CCN(CCO)CC3)c(O)ccc2c1=O	.	3.0	26.1	-19.4	.	.	.
CCN1CCN(c2ccc(S(=O)(=O)N3CCCCC3)cc2NC(=O)c2ccc([N+](=O)[O-])s2)CC1	0.0	2.3	-0.9	100.2	11.8	.	.
Cn1nc(-c2ccccc2)c(CO)c1Oc1ccc(F)cc1	1.4	0.2	-5.6	4.9	3.8	.	.
COc1cc(CC(=O)NCC2COc3ccccc3O2)cc(OC)c1OC (stereo not given)	2.0	-0.9	-3.3	0.9	3.1	.	.
O=C(Nc1cccc2ccccc12)N1CCOCC1	45.2*	2.4	-10.9	-2.4	-1.6	122.4*	87.7*
CCOC(=O)Nc1nnc(-c2cccc(OC)c2)s1	97.8*	-0.4	-5.7	-3.3	10.5	+	178.1*
COC(=O)c1ccc(C(=O)OC)c(=O)[nH]1	62.5*	-1.3	-3.7	5.4	6.6	3.0	-0.4
CCCCNC(=O)c1c(N)n(Cc2ccc3c(c2)OCO3)c2nc3ccccc3nc12	29.5*	2.8	-8.0	11.5	17.6	65.1*	55.5*
C=CCOc1ccc2c(CC)cc(=O)oc2c1C	40.8*	-1.3	-11.0	-3.5	6.9	+	164.4*

Screening results: PubChem BioAssay, several laboratories
